# Tests used:
# Assay in all cases: DAPPL (digital affinity profiling via proximity ligation, sequencing); 10 mM Tris-HCl pH 7.5, 50 mM NaCl, 1 mM DTT, 4% glycerol, room temperature, 30 min; GST-TFs on glutathione beads, 16-mer random dsDNA library, 0.1% formaldehyde crosslink after washing; high values mean tight binding
# FEV = target: T1, FEV (Homo sapiens, UniProt Q99581 1-238); conditions: protein: recombinant; tags: N-terminal GST; dsDNA, one strand shown
# T1 sequence: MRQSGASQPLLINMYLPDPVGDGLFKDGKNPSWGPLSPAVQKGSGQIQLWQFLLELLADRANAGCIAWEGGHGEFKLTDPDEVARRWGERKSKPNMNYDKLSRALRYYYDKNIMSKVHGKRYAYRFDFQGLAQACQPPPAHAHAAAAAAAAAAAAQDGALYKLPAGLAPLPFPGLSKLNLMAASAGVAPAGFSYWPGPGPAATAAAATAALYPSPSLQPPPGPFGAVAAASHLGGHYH
# Method in brief: (§1)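 Yeast served to express human transcription factors as GST fusions, which were then captured on glutathione beads and labelled with DNA barcodes. Pooled with a tag-only sample, they were incubated with 200 nmole of a 16-mer random double-stranded DNA library for 30 min at room temperature in Tris/NaCl/DTT/glycerol buffer, washed, crosslinked with 0.1% formaldehyde, ligated by proximity, amplified by PCR and sequenced. Dividing each hexamer's read frequency for a factor by its frequency for the tag-only sample gives the binding signal.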
# ETV5 = ETV5 (Homo sapiens, UniProt P41161 1-510); conditions: protein: recombinant; tags: N-terminal GST; dsDNA, one strand shown
# Method in brief: as §1
# HSF1 = HSF1 (Homo sapiens, UniProt Q00613 1-529); conditions: protein: recombinant; tags: N-terminal GST; chain copies: 3; dsDNA, one strand shown
# Method in brief: as §1
# SPIC = target: T2, SPIC (Homo sapiens, UniProt Q8N5J4 1-248); conditions: protein: recombinant; tags: N-terminal GST; dsDNA, one strand shown
# T2 sequence: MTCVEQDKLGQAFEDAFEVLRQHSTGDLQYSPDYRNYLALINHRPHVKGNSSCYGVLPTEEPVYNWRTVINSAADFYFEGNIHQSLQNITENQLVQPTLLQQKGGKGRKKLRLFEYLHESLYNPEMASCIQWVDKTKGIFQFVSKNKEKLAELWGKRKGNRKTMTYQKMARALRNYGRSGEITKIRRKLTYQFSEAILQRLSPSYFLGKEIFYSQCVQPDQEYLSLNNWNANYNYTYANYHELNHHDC
# Method in brief: as §1
# ELF4 = ELF4 (Homo sapiens, UniProt Q99607 1-663); conditions: protein: recombinant; tags: N-terminal GST; dsDNA, one strand shown
# Method in brief: as §1
# ELK4 = target: T3, ELK4 (Homo sapiens, UniProt P28324-2 1-405); conditions: protein: recombinant; tags: N-terminal GST; dsDNA, one strand shown
# T3 sequence: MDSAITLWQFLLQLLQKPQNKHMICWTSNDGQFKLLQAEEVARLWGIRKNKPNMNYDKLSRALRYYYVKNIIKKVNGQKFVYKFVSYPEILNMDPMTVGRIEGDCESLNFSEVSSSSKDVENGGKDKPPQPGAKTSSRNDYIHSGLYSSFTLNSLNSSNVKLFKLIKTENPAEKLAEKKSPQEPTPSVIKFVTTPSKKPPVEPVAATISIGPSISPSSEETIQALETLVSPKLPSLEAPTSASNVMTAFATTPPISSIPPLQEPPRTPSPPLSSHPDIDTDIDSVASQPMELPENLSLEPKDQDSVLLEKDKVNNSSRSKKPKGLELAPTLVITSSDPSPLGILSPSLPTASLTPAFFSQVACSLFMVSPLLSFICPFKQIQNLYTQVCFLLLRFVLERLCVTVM
# Method in brief: as §1
# ETV2 = target: T4, ETV2 (Homo sapiens, UniProt O00321 1-342); conditions: protein: recombinant; tags: N-terminal GST; dsDNA, one strand shown
# T4 sequence: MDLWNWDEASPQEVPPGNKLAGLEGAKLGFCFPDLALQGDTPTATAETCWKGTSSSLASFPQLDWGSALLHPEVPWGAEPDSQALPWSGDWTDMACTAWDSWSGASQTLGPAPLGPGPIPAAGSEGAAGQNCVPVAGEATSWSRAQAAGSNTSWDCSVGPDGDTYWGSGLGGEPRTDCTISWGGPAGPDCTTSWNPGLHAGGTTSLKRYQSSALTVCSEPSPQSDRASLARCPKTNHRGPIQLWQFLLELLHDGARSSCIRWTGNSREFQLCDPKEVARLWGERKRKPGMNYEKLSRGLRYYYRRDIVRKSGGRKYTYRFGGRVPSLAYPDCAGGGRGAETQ
# Method in brief: as §1
# ELF3 = target: T5, ELF3 (Homo sapiens, UniProt P78545 1-371); conditions: protein: recombinant; tags: N-terminal GST; dsDNA, one strand shown
# T5 sequence: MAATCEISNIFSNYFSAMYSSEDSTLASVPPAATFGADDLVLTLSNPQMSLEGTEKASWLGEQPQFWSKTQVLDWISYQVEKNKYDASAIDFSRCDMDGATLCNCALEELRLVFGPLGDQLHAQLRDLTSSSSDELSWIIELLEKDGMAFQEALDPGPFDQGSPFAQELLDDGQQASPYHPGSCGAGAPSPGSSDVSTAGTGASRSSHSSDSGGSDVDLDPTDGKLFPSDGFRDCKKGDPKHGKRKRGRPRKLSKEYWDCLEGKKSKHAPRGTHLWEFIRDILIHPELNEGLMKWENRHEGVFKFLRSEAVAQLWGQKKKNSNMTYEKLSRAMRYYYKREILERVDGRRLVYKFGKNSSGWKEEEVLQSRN
# Method in brief: as §1
# CRX = CRX (Homo sapiens, UniProt O43186 1-299); conditions: protein: recombinant; tags: N-terminal GST; dsDNA, one strand shown
# Method in brief: as §1
# ETV1 = ETV1 (Homo sapiens, UniProt P50549 1-477); conditions: protein: recombinant; tags: N-terminal GST; dsDNA, one strand shown
# Method in brief: as §1
# ERF = target: T6, ERF (Homo sapiens, UniProt P50548 1-548); conditions: protein: recombinant; tags: N-terminal GST; dsDNA, one strand shown
# T6 sequence: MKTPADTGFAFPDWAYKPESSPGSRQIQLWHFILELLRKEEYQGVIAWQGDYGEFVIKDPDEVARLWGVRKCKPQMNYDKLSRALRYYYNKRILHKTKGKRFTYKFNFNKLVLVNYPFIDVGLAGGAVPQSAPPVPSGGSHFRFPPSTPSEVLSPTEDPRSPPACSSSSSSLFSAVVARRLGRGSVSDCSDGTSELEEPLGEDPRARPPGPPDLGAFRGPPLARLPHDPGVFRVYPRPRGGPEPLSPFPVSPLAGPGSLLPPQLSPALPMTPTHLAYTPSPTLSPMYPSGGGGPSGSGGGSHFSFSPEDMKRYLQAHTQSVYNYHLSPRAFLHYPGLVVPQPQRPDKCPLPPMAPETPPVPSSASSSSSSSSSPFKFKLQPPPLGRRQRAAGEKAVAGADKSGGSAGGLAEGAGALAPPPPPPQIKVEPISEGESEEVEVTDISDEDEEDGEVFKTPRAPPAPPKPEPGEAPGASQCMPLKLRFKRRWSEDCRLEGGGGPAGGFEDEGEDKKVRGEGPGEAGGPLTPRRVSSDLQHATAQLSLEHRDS
# Method in brief: as §1
# ETV3L = target: T7, ETV3L (Homo sapiens, UniProt Q6ZN32 1-361); conditions: protein: recombinant; tags: N-terminal GST; dsDNA, one strand shown
# T7 sequence: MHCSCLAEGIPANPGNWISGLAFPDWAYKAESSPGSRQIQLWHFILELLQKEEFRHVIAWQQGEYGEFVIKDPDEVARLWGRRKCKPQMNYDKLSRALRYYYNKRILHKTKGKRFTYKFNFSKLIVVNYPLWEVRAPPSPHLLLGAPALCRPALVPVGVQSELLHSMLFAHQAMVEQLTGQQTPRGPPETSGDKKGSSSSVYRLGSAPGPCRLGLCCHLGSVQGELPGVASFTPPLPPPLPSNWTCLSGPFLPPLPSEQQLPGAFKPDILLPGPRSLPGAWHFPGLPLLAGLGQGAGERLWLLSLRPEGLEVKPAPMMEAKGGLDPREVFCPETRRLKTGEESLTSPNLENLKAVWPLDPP
# Method in brief: as §1
# ETS2 = target: T8, ETS2 (Homo sapiens, UniProt P15036 1-469); conditions: protein: recombinant; tags: N-terminal GST; dsDNA, one strand shown
# T8 sequence: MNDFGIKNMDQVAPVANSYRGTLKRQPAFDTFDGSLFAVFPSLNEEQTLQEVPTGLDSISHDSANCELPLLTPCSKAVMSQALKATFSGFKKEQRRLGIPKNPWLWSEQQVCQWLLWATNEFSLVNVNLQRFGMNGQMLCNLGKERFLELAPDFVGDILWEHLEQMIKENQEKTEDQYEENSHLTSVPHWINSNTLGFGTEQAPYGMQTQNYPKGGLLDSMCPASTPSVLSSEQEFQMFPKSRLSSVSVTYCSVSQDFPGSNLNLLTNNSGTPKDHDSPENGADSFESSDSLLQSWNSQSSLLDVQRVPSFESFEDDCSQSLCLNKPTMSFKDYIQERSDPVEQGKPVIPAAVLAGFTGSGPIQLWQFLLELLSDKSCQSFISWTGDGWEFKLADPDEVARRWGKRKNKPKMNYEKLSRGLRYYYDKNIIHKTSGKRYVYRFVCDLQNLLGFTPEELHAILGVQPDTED
# Method in brief: as §1
# SPDEF = target: T9, SPDEF (Homo sapiens, UniProt O95238 1-335); conditions: protein: recombinant; tags: N-terminal GST; dsDNA, one strand shown
# T9 sequence: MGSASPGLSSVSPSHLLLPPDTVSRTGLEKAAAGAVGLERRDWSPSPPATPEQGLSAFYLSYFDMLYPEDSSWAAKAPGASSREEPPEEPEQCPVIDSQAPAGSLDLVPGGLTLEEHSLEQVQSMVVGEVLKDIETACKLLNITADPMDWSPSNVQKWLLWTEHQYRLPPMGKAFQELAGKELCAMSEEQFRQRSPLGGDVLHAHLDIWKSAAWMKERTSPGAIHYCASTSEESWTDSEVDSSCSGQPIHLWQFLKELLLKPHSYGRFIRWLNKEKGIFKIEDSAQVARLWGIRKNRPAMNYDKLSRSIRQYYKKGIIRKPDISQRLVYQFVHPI
# Method in brief: as §1
# ETV7 = target: T10, ETV7 (Homo sapiens, UniProt Q9Y603 1-341); conditions: protein: recombinant; tags: N-terminal GST; dsDNA, one strand shown
# T10 sequence: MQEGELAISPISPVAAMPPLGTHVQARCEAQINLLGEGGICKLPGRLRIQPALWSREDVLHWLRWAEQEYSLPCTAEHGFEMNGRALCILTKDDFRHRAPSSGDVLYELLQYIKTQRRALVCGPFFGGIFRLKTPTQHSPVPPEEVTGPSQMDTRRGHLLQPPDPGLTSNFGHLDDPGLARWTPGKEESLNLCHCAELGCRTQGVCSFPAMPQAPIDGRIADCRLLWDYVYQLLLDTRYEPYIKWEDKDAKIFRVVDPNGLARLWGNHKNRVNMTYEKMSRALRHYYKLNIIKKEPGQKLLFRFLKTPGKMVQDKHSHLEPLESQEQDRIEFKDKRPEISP
# Method in brief: as §1
# ELF5 = target: T11, ELF5 (Homo sapiens, UniProt Q9UKW6-2 1-255); conditions: protein: recombinant; tags: N-terminal GST; dsDNA, one strand shown
# T11 sequence: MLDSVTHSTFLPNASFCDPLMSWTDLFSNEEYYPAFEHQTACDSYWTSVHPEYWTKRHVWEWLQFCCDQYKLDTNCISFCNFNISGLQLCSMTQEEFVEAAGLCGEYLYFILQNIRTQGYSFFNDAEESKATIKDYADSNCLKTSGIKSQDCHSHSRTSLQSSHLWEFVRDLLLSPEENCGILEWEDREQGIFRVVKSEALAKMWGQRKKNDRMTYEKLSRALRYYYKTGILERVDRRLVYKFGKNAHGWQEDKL
# Method in brief: as §1
# ETV3 = target: T12, ETV3 (Homo sapiens, UniProt P41162-2 1-143); conditions: protein: recombinant; tags: N-terminal GST; dsDNA, one strand shown
# T12 sequence: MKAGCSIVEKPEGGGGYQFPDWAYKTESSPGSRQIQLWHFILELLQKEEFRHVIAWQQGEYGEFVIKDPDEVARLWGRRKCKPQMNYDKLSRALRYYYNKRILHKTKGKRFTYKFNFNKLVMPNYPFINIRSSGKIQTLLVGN
# Method in brief: as §1
# ETV6 = ETV6 (Homo sapiens, UniProt P41212 1-452); conditions: protein: recombinant; tags: N-terminal GST; dsDNA, one strand shown
# Method in brief: as §1
# Sequence of ETV6 (P41212 whole entry): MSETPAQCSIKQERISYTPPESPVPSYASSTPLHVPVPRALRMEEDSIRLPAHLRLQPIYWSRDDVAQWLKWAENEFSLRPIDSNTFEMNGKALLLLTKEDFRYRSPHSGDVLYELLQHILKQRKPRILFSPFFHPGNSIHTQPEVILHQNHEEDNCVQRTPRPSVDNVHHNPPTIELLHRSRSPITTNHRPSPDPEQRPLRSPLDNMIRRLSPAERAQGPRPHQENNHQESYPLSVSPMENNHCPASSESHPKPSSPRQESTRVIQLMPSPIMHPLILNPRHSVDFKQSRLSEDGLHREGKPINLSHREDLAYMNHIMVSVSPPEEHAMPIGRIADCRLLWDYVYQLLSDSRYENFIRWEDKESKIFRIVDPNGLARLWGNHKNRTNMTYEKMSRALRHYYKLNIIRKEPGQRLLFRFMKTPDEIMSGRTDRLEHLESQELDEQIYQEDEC
# Sequence of HSF1 (Q00613 whole entry): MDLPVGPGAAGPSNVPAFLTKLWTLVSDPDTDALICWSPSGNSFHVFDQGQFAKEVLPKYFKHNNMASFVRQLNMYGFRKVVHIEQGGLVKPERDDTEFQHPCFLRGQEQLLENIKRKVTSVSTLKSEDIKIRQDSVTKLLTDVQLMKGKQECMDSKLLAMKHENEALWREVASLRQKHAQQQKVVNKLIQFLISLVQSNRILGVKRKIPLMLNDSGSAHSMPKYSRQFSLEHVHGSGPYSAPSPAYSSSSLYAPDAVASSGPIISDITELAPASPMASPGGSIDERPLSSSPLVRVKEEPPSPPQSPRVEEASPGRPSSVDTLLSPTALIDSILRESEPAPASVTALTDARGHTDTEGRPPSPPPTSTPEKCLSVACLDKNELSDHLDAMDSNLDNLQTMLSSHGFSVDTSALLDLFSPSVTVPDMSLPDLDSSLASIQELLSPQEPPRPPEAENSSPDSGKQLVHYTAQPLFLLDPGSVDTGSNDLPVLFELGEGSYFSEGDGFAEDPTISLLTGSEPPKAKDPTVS
# Sequence of ELF4 (Q99607 whole entry): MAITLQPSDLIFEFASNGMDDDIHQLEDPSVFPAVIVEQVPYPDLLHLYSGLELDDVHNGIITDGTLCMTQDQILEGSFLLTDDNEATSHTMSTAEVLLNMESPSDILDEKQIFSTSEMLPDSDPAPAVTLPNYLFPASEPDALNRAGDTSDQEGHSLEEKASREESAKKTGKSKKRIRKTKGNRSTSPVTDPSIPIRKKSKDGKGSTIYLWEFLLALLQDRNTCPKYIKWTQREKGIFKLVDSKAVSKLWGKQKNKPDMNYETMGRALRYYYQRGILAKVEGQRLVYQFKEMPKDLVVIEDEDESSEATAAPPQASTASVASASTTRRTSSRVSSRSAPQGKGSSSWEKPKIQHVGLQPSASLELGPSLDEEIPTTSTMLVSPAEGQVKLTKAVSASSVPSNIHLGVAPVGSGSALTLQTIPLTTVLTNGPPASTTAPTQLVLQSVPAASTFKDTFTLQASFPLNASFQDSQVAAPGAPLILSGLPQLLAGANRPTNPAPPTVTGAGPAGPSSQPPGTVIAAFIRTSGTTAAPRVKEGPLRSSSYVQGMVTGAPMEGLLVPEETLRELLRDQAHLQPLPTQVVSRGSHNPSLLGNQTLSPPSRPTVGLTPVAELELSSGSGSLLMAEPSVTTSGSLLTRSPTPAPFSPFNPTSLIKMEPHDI
# Sequence of ETV5 (P41161 whole entry): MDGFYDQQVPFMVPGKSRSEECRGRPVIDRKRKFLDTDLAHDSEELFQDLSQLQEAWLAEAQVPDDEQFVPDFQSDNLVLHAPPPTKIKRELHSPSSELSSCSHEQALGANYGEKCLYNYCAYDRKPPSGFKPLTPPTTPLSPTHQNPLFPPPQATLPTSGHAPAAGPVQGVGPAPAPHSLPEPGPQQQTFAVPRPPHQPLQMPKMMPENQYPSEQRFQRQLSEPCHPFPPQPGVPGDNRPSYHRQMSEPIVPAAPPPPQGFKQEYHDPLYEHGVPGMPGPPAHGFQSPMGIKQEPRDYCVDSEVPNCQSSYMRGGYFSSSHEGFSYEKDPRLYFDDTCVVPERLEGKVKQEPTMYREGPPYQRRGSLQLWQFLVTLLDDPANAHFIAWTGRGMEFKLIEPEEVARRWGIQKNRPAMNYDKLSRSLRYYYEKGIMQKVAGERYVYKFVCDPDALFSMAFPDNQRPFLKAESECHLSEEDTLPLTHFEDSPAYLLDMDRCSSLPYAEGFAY
# Sequence of CRX (O43186 whole entry): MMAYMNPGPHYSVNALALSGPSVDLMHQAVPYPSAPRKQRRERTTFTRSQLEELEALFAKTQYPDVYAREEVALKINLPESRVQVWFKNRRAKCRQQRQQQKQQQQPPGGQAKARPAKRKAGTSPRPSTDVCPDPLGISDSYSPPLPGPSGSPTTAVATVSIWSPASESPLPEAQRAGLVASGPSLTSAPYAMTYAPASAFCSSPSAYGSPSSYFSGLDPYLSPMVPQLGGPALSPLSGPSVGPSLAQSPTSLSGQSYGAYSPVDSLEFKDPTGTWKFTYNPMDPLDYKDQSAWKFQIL
# Sequence of ETV1 (P50549 whole entry): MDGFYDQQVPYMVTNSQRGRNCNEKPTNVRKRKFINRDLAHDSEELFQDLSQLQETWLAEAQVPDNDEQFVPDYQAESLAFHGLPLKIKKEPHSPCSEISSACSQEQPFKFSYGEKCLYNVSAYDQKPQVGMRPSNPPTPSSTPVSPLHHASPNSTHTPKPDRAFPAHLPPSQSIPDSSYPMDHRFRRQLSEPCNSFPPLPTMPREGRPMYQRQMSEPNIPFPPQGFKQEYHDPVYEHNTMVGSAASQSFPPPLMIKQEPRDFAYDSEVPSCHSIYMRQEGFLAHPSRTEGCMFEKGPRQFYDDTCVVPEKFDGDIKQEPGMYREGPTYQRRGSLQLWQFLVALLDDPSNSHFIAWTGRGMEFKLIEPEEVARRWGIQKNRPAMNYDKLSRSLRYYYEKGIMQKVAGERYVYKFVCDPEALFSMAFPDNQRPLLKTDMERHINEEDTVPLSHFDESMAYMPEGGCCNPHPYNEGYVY
sequence,measurement,setting,value
ACCCAT,binding signal,FEV,"1.17 fold enrichment (6-mer frequency, TF over GST control)"
same,binding signal,ETV5,"1.25 fold enrichment (6-mer frequency, TF over GST control)"
same,binding signal,HSF1,"1.05 fold enrichment (6-mer frequency, TF over GST control)"
same,binding signal,SPIC,"1.15 fold enrichment (6-mer frequency, TF over GST control)"
same,binding signal,ELF4,"1.25 fold enrichment (6-mer frequency, TF over GST control)"
same,binding signal,ELK4,"1.17 fold enrichment (6-mer frequency, TF over GST control)"
same,binding signal,ETV2,"1.18 fold enrichment (6-mer frequency, TF over GST control)"
same,binding signal,ELF3,"1.23 fold enrichment (6-mer frequency, TF over GST control)"
same,binding signal,CRX,"1.06 fold enrichment (6-mer frequency, TF over GST control)"
same,binding signal,ETV1,"1.19 fold enrichment (6-mer frequency, TF over GST control)"
same,binding signal,ERF,"1.31 fold enrichment (6-mer frequency, TF over GST control)"
same,binding signal,ETV3L,"1.34 fold enrichment (6-mer frequency, TF over GST control)"
same,binding signal,ETS2,"1.37 fold enrichment (6-mer frequency, TF over GST control)"
same,binding signal,SPDEF,"1.21 fold enrichment (6-mer frequency, TF over GST control)"
same,binding signal,ETV7,"1.37 fold enrichment (6-mer frequency, TF over GST control)"
same,binding signal,ELF5,"1.24 fold enrichment (6-mer frequency, TF over GST control)"
same,binding signal,ETV3,"1.25 fold enrichment (6-mer frequency, TF over GST control)"
same,binding signal,ETV6,"1.24 fold enrichment (6-mer frequency, TF over GST control)"

# From paper PMC7862700, “An all-to-all approach to the identification of sequence-specific readers for epigenetic DNA modifications on cytosine”
